Source: PubChem (The Scripps Research Institute Molecular Screening Center)
MOR-DOR ag: agonists of human mu-delta opioid receptor heterodimerization. cells, OPRM1-OPRD1 heterodimerization, luminescence. activation, % at 9.3 µM. 340,000 compounds, 0.3% hits. AID 504326; in the data active means activation above about 18%
Target sequence (P35372 whole entry, looked up): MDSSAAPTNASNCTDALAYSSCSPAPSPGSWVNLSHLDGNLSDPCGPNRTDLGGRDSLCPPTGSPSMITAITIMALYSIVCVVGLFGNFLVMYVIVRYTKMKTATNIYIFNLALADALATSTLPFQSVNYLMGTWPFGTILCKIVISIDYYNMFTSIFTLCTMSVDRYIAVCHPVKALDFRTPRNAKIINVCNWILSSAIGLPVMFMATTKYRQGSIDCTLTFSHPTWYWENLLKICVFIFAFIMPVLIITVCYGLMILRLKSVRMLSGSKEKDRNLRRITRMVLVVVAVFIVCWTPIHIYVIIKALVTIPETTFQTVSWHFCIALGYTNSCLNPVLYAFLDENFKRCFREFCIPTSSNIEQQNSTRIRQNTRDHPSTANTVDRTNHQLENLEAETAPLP
Target sequence (P41143 whole entry, looked up): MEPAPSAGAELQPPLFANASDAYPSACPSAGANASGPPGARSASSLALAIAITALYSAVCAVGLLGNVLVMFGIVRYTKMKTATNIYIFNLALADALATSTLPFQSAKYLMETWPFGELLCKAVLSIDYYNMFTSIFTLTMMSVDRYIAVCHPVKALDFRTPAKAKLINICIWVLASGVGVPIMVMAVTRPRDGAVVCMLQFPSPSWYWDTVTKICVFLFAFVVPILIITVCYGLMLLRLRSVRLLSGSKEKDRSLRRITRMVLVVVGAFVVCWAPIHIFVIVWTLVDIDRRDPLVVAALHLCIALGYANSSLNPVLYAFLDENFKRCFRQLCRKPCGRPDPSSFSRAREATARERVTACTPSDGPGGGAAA
MOR-DOR inv ag: inverse agonist of human OPRM1-OPRD1 heterodimerization; 340,000 compounds, 0.21% hits; P35372+P41143; AID 504357; inhibition, % at 9.3 µM; cell-based MOR-DOR heterodimer luminescence, inverse agonism; in the data active means inhibition above about 22%, passing the limit was not always enough
HTR5A ag ctr: activates human HTR5A in OPRM1-OPRD1 agonist counter-screen; HTR5A agonist assay, luminescence, cell-based; 340,000 compounds, 0.61% hits; activation, % at 9.3 µM; in the data active means activation mostly above about 9.5%, no sharp cut-off; inactive means mostly below about 7.6%
HTR5A inv ag: inverse agonist of human HTR5A in OPRM1-OPRD1 counter-screen. 340,000 compounds, 0.083% hits. inhibition, % at 9.3 µM. HTR5A cell line, luminescence, inverse agonism; in the data active means inhibition mostly above about 23%, no sharp cut-off; inactive means mostly below about 18%
OPRM1-D1 inv cf: OPRM1-OPRD1 heterodimer inverse agonism, confirmation | shares compounds with MOR-DOR inv ag | cells expressing OPRM1/OPRD1 heterodimer, luminescence | inhibition, % at 9.3 µM | 580 compounds, 20% hits | AID 504900; in the data active means inhibition above about 32%
HTR5A inv ctr2: counter-screen for OPRM1-OPRD1 inverse agonists: human HTR5A inverse agonism; shares compounds with MOR-DOR inv ag; inhibition, % at 9.3 µM; HTR5A-expressing cells, luminescence; 580 tested, under 10 active; call rule not given here
Large screens that a line does not name were inactive (follow-up assays come after a bar, where shown). Hits are enriched below; roughly 1.1% of the tested compounds scored in any of these assays.

C/C(=N\NC(=O)c1nnn(-c2nonc2N)c1-c1ccc2c(c1)OCO2)c1ccc(C)cc1	none
CNS(=O)(=O)c1cccc(C(=O)OCC(=O)c2cc3ccccc3o2)c1	MOR-DOR inv ag 77, HTR5A inv ag 37 | OPRM1-D1 inv cf inactive | HTR5A inv ctr2 inactive
COc1ccc(S(=O)(=O)Cc2ccc(C(=O)N3CCOCC3)o2)cc1	none
CCCCn1c(N)c(N(CCOC)C(=O)c2ccc(S(=O)(=O)N3CCCCCC3)cc2)c(=O)[nH]c1=O	none
Cc1cc(C(=O)COC(=O)c2ccc3c(c2)OCO3)c(C)n1CC1CCCO1 (centres undefined)	none
c1ccc(Nc2ccccc2Nc2ccccn2)nc1	none
CN(C1=C(NC(=O)c2ccc(Cl)cc2)C(=O)c2ccccc2C1=O)c1ccccc1	MOR-DOR inv ag 39 | OPRM1-D1 inv cf inactive | HTR5A inv ctr2 inactive
CCOC(=O)C1Oc2ccccc2C(C(=O)OC)=C1C(=O)OC (centres undefined)	MOR-DOR inv ag 40 | OPRM1-D1 inv cf inactive | HTR5A inv ctr2 inactive
N#Cc1ccccc1S(=O)(=O)N1CCN(C(=O)C2CCCCC2)CC1	none
CN(C)S(=O)(=O)c1ccc(/C(O)=C2/C(=O)C(=O)N(Cc3cccnc3)C2c2ccncc2)cc1 (centres undefined)	none
N#CC(C#N)=C1C=CC=CN1/C(=C\c1ccco1)C(=O)c1ccc(Cl)cc1	MOR-DOR inv ag 34 | OPRM1-D1 inv cf inactive | HTR5A inv ctr2 inactive
CCCCn1c(N)c(N(CCOC)C(=O)c2oc3ccc(OCC)cc3c2C)c(=O)[nH]c1=O	none
CCC(=O)OCCNc1cc(Sc2nccn2C)c2nonc2c1[N+](=O)[O-]	MOR-DOR inv ag 42 | OPRM1-D1 inv cf inactive | HTR5A inv ctr2 inactive
Cc1ccc(N/N=C/c2cccnc2)cc1	MOR-DOR inv ag 52 | OPRM1-D1 inv cf inactive | HTR5A inv ctr2 inactive
CN1C(=O)C(O)(CC(=O)c2ccccc2O)c2cc(Br)ccc21 (centres undefined)	MOR-DOR inv ag 68 | OPRM1-D1 inv cf inactive | HTR5A inv ctr2 inactive
COCCN(C(=O)COC(=O)CCCc1c[nH]c2ccccc12)c1c(N)n(Cc2ccccc2)c(=O)[nH]c1=O	none
Cc1ccccc1OCCN1C(=O)C(=O)c2cccc(C)c21	MOR-DOR inv ag 58 | OPRM1-D1 inv cf inactive | HTR5A inv ctr2 inactive
Cc1cc(C(=O)COC(=O)C2=COCCO2)c(C)n1-c1ccc2c(c1)OCO2	none
OC1=C(O)c2nc3ccccc3nc21	MOR-DOR inv ag 84 | OPRM1-D1 inv cf 73 | HTR5A inv ctr2 inactive
Cc1oc(-c2ccccc2Cl)nc1CS(=O)(=O)CC(=O)NC1CCCC1	none
COc1cccc(C2N(c3ccccc3)CCN2c2ccccc2)c1OC	none
O=C(CNc1ccc(F)cc1)c1ccccc1	MOR-DOR inv ag 37 | OPRM1-D1 inv cf inactive | HTR5A inv ctr2 inactive
CCOC(=O)c1cc[nH]c1CC(=O)NC	none
CC1Oc2ccccc2N(CC(=O)Nc2ccc3c(c2)OCCO3)C1=O (centres undefined)	none
CCc1cc2c(COC(=O)c3cc(S(=O)(=O)N4CCOCC4)ccc3F)cc(=O)oc2cc1O	none
C=CCSc1cc(C)nc2c(-c3ccc(Cl)cc3)c(C)nn12	MOR-DOR inv ag 28 | OPRM1-D1 inv cf inactive | HTR5A inv ctr2 inactive
CCCC(=O)OCCNc1cc(Sc2nc3ccccc3[nH]2)c2nonc2c1[N+](=O)[O-]	MOR-DOR inv ag 35 | OPRM1-D1 inv cf inactive | HTR5A inv ctr2 inactive
O=C1Nc2ccc(F)cc2C12Nc1ccccc1-c1nnc(SCc3ccccc3)nc1O2 (centres undefined)	MOR-DOR inv ag 79 | OPRM1-D1 inv cf 70 | HTR5A inv ctr2 inactive
CN1CCc2c(sc(NC(=O)Cc3ccccc3)c2C(N)=O)C1	none
CSc1nnc(C)c(/C=C/NOCc2ccc(Cl)cc2)n1	MOR-DOR inv ag 44 | OPRM1-D1 inv cf inactive | HTR5A inv ctr2 inactive
Cc1ccc(N/N=C/c2ccncc2)cc1	none
NC(=O)c1ccccc1NCC(=O)c1ccc(Cl)cc1	MOR-DOR inv ag 46 | OPRM1-D1 inv cf inactive | HTR5A inv ctr2 inactive
CCN1CCN(C(=O)CN2C(=O)COc3ccc(C)cc32)CC1	MOR-DOR inv ag 12 | OPRM1-D1 inv cf inactive | HTR5A inv ctr2 inactive
CC(=O)N(/N=C1\Sc2ccccc2C1=O)c1ccccc1C	MOR-DOR inv ag 51 | OPRM1-D1 inv cf inactive | HTR5A inv ctr2 inactive
CNc1ccccc1C(=O)OCC(=O)c1ccc(F)cc1	none
CCN(CC)S(=O)(=O)c1cccc(-c2n[nH]c(=S)n2C)c1	none
O=C(CSc1nc2c([nH]c3ccccc32)c(=O)n1-c1ccccc1)NCC1CCCO1 (centres undefined)	MOR-DOR inv ag 51 | OPRM1-D1 inv cf inactive | HTR5A inv ctr2 inactive
COc1ccccc1OCCCN1C(=O)C(=O)c2cccc(C)c21	MOR-DOR inv ag 41 | OPRM1-D1 inv cf 56 | HTR5A inv ctr2 inactive
CC(=O)NC1=CC(=C[N+](=O)[O-])C=C1O	none
Cc1ccc(-c2n[nH]c(=S)n2C)cc1Cl	MOR-DOR inv ag 33, HTR5A inv ag 19 | OPRM1-D1 inv cf inactive | HTR5A inv ctr2 inactive
Cn1ccnc1Sc1cc(NCCCO)c([N+](=O)[O-])c2nonc12	MOR-DOR inv ag 37 | OPRM1-D1 inv cf inactive | HTR5A inv ctr2 inactive
C/C(CC(=O)Nc1ccc(N(C)C)cc1)=N\NC(=O)c1cnccn1	MOR-DOR inv ag 39 | OPRM1-D1 inv cf inactive | HTR5A inv ctr2 inactive
N#CC1(Nc2cccc(Br)c2)C(=O)Nc2ccccc21 (centres undefined)	MOR-DOR inv ag 50 | OPRM1-D1 inv cf inactive | HTR5A inv ctr2 inactive
COc1ccc(C(=O)NCC(=O)NCC(c2ccco2)N(C)C)cc1OC (centres undefined)	none
NC(=O)c1ccccc1NC(=O)CCCc1ccccc1	none
C[C@H]1CCC/C=C/[C@@H]2C[C@H](O)C[C@H]2[C@H](O)[C@H](S(=O)c2ccc(O)cc2)CC(=O)O1 (some centres undefined)	MOR-DOR inv ag 44 | OPRM1-D1 inv cf inactive | HTR5A inv ctr2 inactive
CSc1nnc2c(n1)OC1(Nc3ccccc3-2)C(=O)Nc2ccccc21 (centres undefined)	MOR-DOR inv ag 53 | OPRM1-D1 inv cf inactive | HTR5A inv ctr2 inactive
Cc1cccc2c1N(CCOc1ccccc1Cl)C(=O)C2=O	MOR-DOR inv ag 34 | OPRM1-D1 inv cf inactive | HTR5A inv ctr2 inactive
COc1ccc(S(=O)(=O)N=Nc2c(O)[nH]c3ccccc23)cc1	MOR-DOR inv ag 45 | OPRM1-D1 inv cf inactive | HTR5A inv ctr2 inactive
CCOc1ccc(C=NC23CN4CN(CN(C4)C2)C3)cc1	none
CCC(C)N1C(=O)N(c2cccc(Cl)c2)C(C)(O)CC1(C)C (centres undefined)	none
CC(=O)N(/N=C1\Sc2ccccc2C1=O)c1ccccc1	MOR-DOR inv ag 34 | OPRM1-D1 inv cf inactive | HTR5A inv ctr2 inactive
Cc1ccc(CSc2nnc3c(n2)OC2(Nc4ccccc4-3)C(=O)Nc3ccc(F)cc32)cc1 (centres undefined)	MOR-DOR inv ag 79 | OPRM1-D1 inv cf 70 | HTR5A inv ctr2 inactive
N#Cc1cccnc1Nc1ccc(Cl)cc1	none
O=C(CSc1nc2ccccc2[nH]1)N1CCN(c2ccccc2)CC1	none
